From PubChem BioAssay (NCI) come the findings set out here.

Assay in all cases: NCI-60 one-dose screen, 48 h (100 = growth as untreated, 0 = no growth, -100 = all killed)
What all share (details): 10 µM unless noted

For assay [1], the system named is DU-145 prostate.
For assay [2], the system named is K-562 leukemia.
Assay [3] relates to MALME-3M melanoma.
Assay [4] relates to MDA-MB-231 breast.
Assay [5] relates to RXF 393 renal.
For assay [6], the system named is SF-268 CNS.
The test system of assay [7] is SF-295 CNS.
The test system of assay [8] is SF-539 CNS.
Assay [9] concerns UACC-257 melanoma.
Assay [10] deals with M14 melanoma.
The subject of assay [11] is HCT-15 colon.
For assay [12], the system named is HT29 colon.
For assay [13], the system named is SNB-75 CNS.
The test system of assay [14] is SNB-19 CNS.
In assay [15] the test system is U251 CNS.
The test system of assay [16] is PC-3 prostate.
The subject of assay [17] is SK-MEL-5 melanoma.
In assay [18] the test system is UACC-62 melanoma.
The subject of assay [19] is LOX IMVI melanoma.
Assay [20] has as its system SK-MEL-28 melanoma.

The panel holds about 83,000 compounds, 20% with a hit somewhere; the sample as a whole holds those more often.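 A percent growth of 40 corresponds to 60% growth inhibition; 0 means no net growth; -100 means all cells died. Active threshold: below 10.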 Unmarked numbers belong to inactive results. The source made the active and inactive calls.

As to `COc1cc2c(c(OC)c1OC)CCC(c1cccc(C(=O)Nc3ccc(C#N)cc3)c1)O2` (stereo not given), the growth in assay [1] was 66.5%; in assay [2], 20.4%; in assay [3] it was 58.2%; in [4], 49.4%; in assay [5], 78.8%; in assay [6] it was 80.1%. Moreover, the growth is 42.5% in assay [7]; 68.8% in assay [8]; 44.5% in assay [9]; 37.7% in assay [10]; 59.7% in assay [11]; 69.3% in [12]. In addition, the growth in assay [13] is 57.3%; in assay [14], 58.7%; in assay [15] it was 64.2%; in assay [16], 14%; in assay [17], -12.7% (active); in assay [18], 24.6%. Also, the values for the growth in assay [19] and in assay [20] were 39.5% and 58.8%, respectively.

For the compound `CC(C)(C)[Si](C)(C)OC1[C@@H](CNC(=O)NC(=O)NC(N)=O)O[C@@H](n2cnc3c(NC(=O)Nc4ccccc4)ncnc32)[C@H]1O[Si](C)(C)C(C)(C)C` (stereo not given in full), the growth in assay [1] was 58.9%; in assay [2], 66.3%; in assay [3], 79%; in assay [4], 83.7%; in assay [5] it was 71.6%; in assay [6], 66.4%. In addition, the growth is 73.1% in assay [7]; 95.4% in assay [8]; 94% in assay [9]; 68% in assay [10]; 94.8% in assay [11]; 10.5% in assay [12]. The growth in assay [13] was 84.1%; in assay [14], 98.3%; in assay [15] it was 69.1%; in assay [16], 41.5%; in assay [17], 91.8%; in assay [18], 87.8%. The values for the growth in [19] and in [20] were 56% and 63.5%, respectively.

As for `CC1CCN(CCOc2ccc(CNc3ccc4nc(CCC5CCCCC5)[nH]c4c3)cc2)CC1`, the growth is 50.9% in assay [1]; -0.866% (active) in assay [2]; -85.8% (active) in assay [3]; 0.0918% (active) in assay [4]; 2.71% (active) in [5]; 57.4% in assay [6]. Further, the growth in assay [7] is -45.9% (active); in assay [8] it was -67.9% (active); in assay [9], -72.3% (active); in assay [10] it was -63.1% (active); in assay [11], -22.5% (active); in assay [12], 10%. For the same compound, the growth is 59.7% in [13]; 62.3% in assay [14]; -11.2% (active) in [15]; 40.3% in [16]; -99% (active) in assay [17]; 56.8% in assay [18]. For the same compound, the growth in assay [19] is -85.7% (active); in assay [20] it was -80.2% (active).

On to `Nc1nc(N)c(-c2ccc(Cl)c(Cl)c2)c(CBr)n1`, for which the growth was 83.2% in assay [1]; 36.8% in assay [2]; 89% in [3]; 82.2% in assay [4]; 90.6% in [5]; 94% in assay [6]. In addition, the growth in assay [7] is 55.7%; in [8] it was 65.4%; in [9], 68.5%; in assay [10], 50.5%; in assay [11], 43%; in [12], 34.2%. The growth in [13] was 95%; in [14], 94%; in assay [15], 65.4%; in [16], 65.2%; in assay [17], 62.6%; in assay [18] it was 57%. Moreover, the figures for the growth in [19] and in [20] were 34.9% and 103%, respectively.

Take `COc1ccc(-c2nn(-c3cccc(Cl)c3)cc2-c2cc(-c3ccc(Br)cc3)nc(N)n2)cc1`: the growth is 107% in [1]; 94.2% in assay [2]; 102% in assay [3]; 81.9% in assay [4]; 111% in assay [5]; 101% in [6]. In addition, the growth was 99.1% in assay [7]; 103% in [8]; 104% in [9]; 92.8% in assay [10]; 81.4% in assay [11]; 86% in assay [12]. Besides, the growth in assay [13] was 96.9%; in assay [14], 95.2%; in assay [15], 97.5%; in assay [16], 80%; in assay [17], 94.6%; in assay [18], 85%. For the same compound, the growth in assay [19] is 98.7%; in [20], 103%.

Turning to `Fc1cccc(Oc2ccc(Nc3ncnc4ccc(OCCCN5CCOCC5)cc34)cc2Cl)c1`, the growth in assay [1] is 52.5%; in [2], 3.55% (active); in assay [3], 24.6%; in [4], 61.4%; in [5], 55.5%; in assay [6], 54.4%. Also, the growth was 82.7% in assay [7]; 88.1% in assay [8]; 12.5% in [9]; -44% (active) in assay [10]; 10.8% in [11]; 18.2% in assay [12]. For the same compound, the growth in [13] is 77.2%; in assay [14], 63.3%; in [15] it was 47.4%; in assay [16], 63.8%; in assay [17], 32.3%; in assay [18] it was 71.6%. The growth is 21.6% in assay [19] and 68.4% in assay [20].

Take `Cn1c(=O)cc2c3c(c(NCCCO)ccc31)C(=O)c1ccccc1-2`: the growth was 45.4% in assay [1]; 38.1% in [2]; 27.3% in assay [3]; 58.1% in [4]; 42.6% in assay [5]; 42.3% in assay [6]. Further, the growth was 42.8% in assay [7]; 50% in assay [8]; 64.2% in assay [9]; 55.3% in assay [10]; 39.5% in [11]; 23.1% in assay [12]. Further, the growth was 39.3% in [13]; 47.3% in assay [14]; 37.5% in [15]; 45.2% in assay [16]; 40.2% in assay [17]; 40.4% in assay [18]. The growth is 26.6% in [19] and 71.4% in assay [20].

For the compound `C=C(C)[C@@H]1CC[C@]2(C(=O)O)CC[C@]3(C)[C@H](CC[C@@H]4[C@@]5(C)CCC(NC(=O)c6cccc(OC(C)=O)c6OC(C)=O)C(C)(C)[C@@H]5CC[C@]43C)[C@@H]12` (stereo not given in full), the growth in [1] is 21.3%; in [2], 10.7%; in [3], -4.37% (active); in [4], 11.9%; in assay [5] it was -34.3% (active); in assay [6], 14.9%. The growth in assay [7] is -29.6% (active); in assay [8], -26.4% (active); in [9], 3.36% (active); in assay [10], -16.2% (active); in assay [11], 6.94% (active); in [12] it was 8.01% (active). Also, the growth in assay [13] is 12.5%; in assay [14] it was 26%; in assay [15], 9.78% (active); in assay [16] it was 17.6%; in assay [17], -81.7% (active); in assay [18], -38.3% (active). The values for the growth in assay [19] and in [20] were -74.1% (active) and 12%, respectively.
